MEKK2 WT-MEK5 = raises or lowers MEK5 binding to wildtype human MEKK2 PB1 domain; Q9Y2U5; bead flow cytometry, Alexa488-MEK5 binding to MEKK2 WT; actives lie on both sides; binding response (% of control), % at 10 µM; hit rate 1.1% among 290,000; in the data active = binding response below about 67% or above about 130%; inconclusive = no clear call, values can overlap the other calls; inactive = in between
FID counter = counter-screen for HCV NS3 helicase inhibitors: DNA intercalator displacement; inhibition, % at 7.9 µM; hit rate 0.17% among 290,000; DNA fluorescent intercalator displacement, fluorescence; in the data active = inhibition above about 37%;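 note: 0% = vehicle and 100% = reference compound; higher means more ethidium bromide displaced from hairpin DNA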
MEKK3 PB1 HTS = modulators (inhibitors or enhancers) of MEK5 binding to human MEKK3 PB1 domain; Q99759; bead-based flow cytometry, Alexa488-MEK5 binding to MEKK3; actives lie on both sides; 0 = blocked by unlabeled MEK5, 100 = vehicle; binding response (% of control), % at 10 µM; hit rate 1.4% among 290,000; AID 1529;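 active = binding response more than 3 SD above or below the average of its plate-row segment, actives on both sides; inconclusive = wells at one plate position flagged as instrument error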;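 note: Alexa488 bead fluorescence after subtracting the streptavidin-only scavenger bead signal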
Target sequence (Q99759 whole entry, looked up, the tested form may be a part): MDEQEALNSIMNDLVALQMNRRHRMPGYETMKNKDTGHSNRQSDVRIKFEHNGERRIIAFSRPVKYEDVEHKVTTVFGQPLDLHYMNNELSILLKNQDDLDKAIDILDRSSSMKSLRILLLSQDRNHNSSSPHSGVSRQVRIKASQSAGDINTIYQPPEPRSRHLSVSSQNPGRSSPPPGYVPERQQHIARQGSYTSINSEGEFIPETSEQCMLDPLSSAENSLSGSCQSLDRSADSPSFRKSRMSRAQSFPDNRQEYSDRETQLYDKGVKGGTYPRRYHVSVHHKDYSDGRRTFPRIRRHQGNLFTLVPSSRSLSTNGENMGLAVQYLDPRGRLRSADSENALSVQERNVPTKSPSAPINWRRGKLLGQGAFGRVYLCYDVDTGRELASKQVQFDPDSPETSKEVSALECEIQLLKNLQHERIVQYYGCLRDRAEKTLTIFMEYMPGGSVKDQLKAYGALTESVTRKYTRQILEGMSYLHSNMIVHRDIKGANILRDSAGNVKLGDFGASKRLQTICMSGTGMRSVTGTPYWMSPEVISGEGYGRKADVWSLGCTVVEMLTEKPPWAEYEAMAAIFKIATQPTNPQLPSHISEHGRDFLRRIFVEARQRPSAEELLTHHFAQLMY
dFosB act-1 = mouse delta FosB homodimer activation; purified delta FosB, TAMRA-CDK5 oligo fluorescence polarization; percent of positive-control signal above neutral wells; hit rate 0.99% among 340,000; AID 493131; activation, % at 25 µM;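 active = mean activation above about 17%, with every replicate also reaching it, limit read from the data, passing the limit was not always enough; inconclusive = only one of the two conditions met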
MEKK2mut PB1 HTS = signal of MEK5 binding to mutant human MEKK2 PB1 domain; percent response, % at 10 µM; hit rate 0.35% among 290,000; bead flow cytometry, Alexa488-MEK5 binding to MEKK2 mutant; in the data active = percent response above about 24%, passing the limit was not always enough
dFosB act-2 = activators of mouse delta FosB homodimer DNA binding | shares compounds with dFosB act-1 | activation, % at 24.9 µM | purified delta FosB, TAMRA-CDK5 oligo fluorescence polarization; normalised: neutral wells 0, positive control 100 | 2,400 tested, under 10 active;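 active = highest replicate activation at or above 34% and every replicate reaching that threshold; inconclusive = meets only one of the two criteria; inactive = meets neither criterion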;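 note: higher polarization means more probe DNA bound by delta FosB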
Active calls of the source: *; u = inconclusive; x = no result shown. A selection: hits, their analogues and other compounds. The true share with any hit is near 2.9%.

SMILES	MEKK2 WT-MEK5	FID counter	MEKK3 PB1 HTS	dFosB act-1	MEKK2mut PB1 HTS	dFosB act-2
COc1cc(/C=N/NC(=O)c2cc(C3CC3)[nH]n2)cc(OC)c1OC	105	-34	102	20*	3	-1
Oc1ccc(C[C@H]2CNC(=S)N2CC2CCCN2C[C@H](Cc2ccc(O)cc2)N2C[C@H](Cc3ccc(O)cc3)N(CC3CCCCC3)C2=S)cc1 (some centres not stated)	x	x	x	8	x	x
Cc1ccccc1C(=O)NNc1ncnc2c1cnn2C	96	13	92	-2	-4	x
COc1ccc2c(c1)OC[C@H]1[C@H]2N2C(=O)c3cc(Br)ccc3NC(=O)[C@@]2(C)[C@H]1c1ccccc1	x	x	x	-6	x	x
Cc1ccc2nc3c(c(Nc4ccc5c(c4)OCCO5)c2c1)CCC3	105	1	93	30*	-2	2
COc1ccc2cc(OCC(=O)NNC(=O)Nc3ccc(F)cc3)ccc2c1	98	-4	97	21*	2	0
Cn1cc([N+](=O)[O-])c(C(=O)NCc2ccco2)n1	102	0	111	-7	-2	x
O=C(c1ccc(NC(=S)NCc2ccc(Cl)cc2)cc1)N1CCCCC1	91	-5	84	30*	-9	1
O=S(=O)(Cc1ccccc1)N1CCC(c2nc(-c3cccs3)no2)CC1	99	-8	99	-10	1	x
Cc1ccc(C)c(NC(=O)Cn2nnc(C(=O)NCc3ccco3)c2N)c1	101	-10	100	30*	-2	-5
O=C(CN1CCOCC1)Nc1cccc(C(=O)Nc2cccc(C(F)(F)F)c2)c1	115	-10	106	-7	4	x
Cc1cccc(NC(=O)CCc2nc3sc4c(c3c(=O)[nH]2)CCCC4)c1	x	x	x	20*	x	3
Cc1ccc2c(c1)c1c(n2CC(O)CN2CCCCCC2)CCCC1 (configuration not stated)	123	12	106	6	14	x
CCC[C@@H](CN[C@@H](CNC)C(C)C)NCCCCc1ccccc1	119	21	104	-8	-3	x
COc1cccc(Cn2nc3c4cc(F)ccc4n(Cc4ccc(F)cc4)cc-3c2=O)c1	93	-9	92	-6	-3	x
Cc1onc(-c2ccccc2)c1C(=O)N/N=C/c1c(F)cccc1Cl	103	-29	102	-1	4	x
Cn1ccnc1C(O)(c1nnc(-c2ccccc2)o1)C(F)(F)F (configuration not stated)	108	5	105	2	7	x
Cc1ccc(C(=O)O[C@H](C(=O)O)[C@H](OC(=O)c2ccc(C)cc2)C(=O)O)cc1	110	1	105	-3	8	x
CCN(CC)C(=O)CC(c1ccc2c(c1)OCO2)c1c(O)cc(OC)cc1OC (configuration not stated)	97	x	95	-1	-5	x
Cc1ccc(C(=O)Nc2cccc(C(F)(F)F)c2)cc1NC(=O)c1c[nH]c2cc(C(F)(F)F)ccc2c1=O	x	x	x	1	x	x
Cc1ccc(S(=O)(=O)c2cn(CC(=O)Nc3ccccc3)c3ccc(F)cc3c2=O)cc1	97	-7	101	30*	-4	2
COc1ccc(CNCCCSc2ncccn2)c(OC)c1	128	4	103	-3	22	x
COc1ccc(C2C(=O)N(C3CCCCC3)CC(=O)N2CC2COc3ccccc3O2)cc1 (configuration not stated)	103	-12	98	1	3	x
CCn1nnc(-c2ccccc2NC(=O)C(F)(F)F)n1	105	2	102	7	4	x
COC(=O)C1=C(CS(=O)(=O)c2ccc(OC)cc2)NC(=O)NC1c1ccccc1 (configuration not stated)	103	-15	102	-3	-3	x
SMILES	MEKK2 WT-MEK5	FID counter	MEKK3 PB1 HTS	dFosB act-1	MEKK2mut PB1 HTS	dFosB act-2
CCn1c(=O)c(C(=O)Nc2ncccc2O)c(O)c2ccccc21	109	-2	102	26*	6	-1
Cc1ccc(Cn2c(=N)n(CC(=O)c3ccccc3)c3ccccc32)cc1	112	17	100	30*	3	8
CN(CC(=O)NCc1ccncc1)S(=O)(=O)c1ccc(Cl)cc1	93	11	89	-5	-4	x
CC(C)CCn1c(CN2CCN(C(=O)c3ccco3)CC2)nc2c1c(=O)n(C)c(=O)n2C	98	-35	95	-6	5	x
COc1cc([N+](=O)[O-])ccc1NC(=O)C[n+]1ccccc1	104	10	103	-3	1	x
Cn1c(=O)oc2cc(S(=O)(=O)N3CCCC(C(=O)NCc4ccc5c(c4)OCO5)C3)ccc21 (configuration not stated)	105	0	101	46*	8	2
COc1ccc(Nc2nc(Nc3ccc(OC)cc3)nc(SC3=NCCS3)n2)cc1	98	-8	104	37*	5	4
Cc1ccc(NC(=O)c2sc(Cl)nc2-c2ccccc2)cc1C	92	-24	96	-2	-2	x
COc1ccc(CNS(=O)(=O)c2ccc(S(=O)(=O)N3CCCCC3)cc2)cc1	102	x	103	41*	1	1
COc1ccc2oc(-c3ccc(C)c(NC(=O)c4ccc(N5CCOCC5)c([N+](=O)[O-])c4)c3)nc2c1	81	4	82	22*	-5	3
CCc1ccccc1NC(=O)Cn1nnc(C(=O)NCc2cccs2)c1N	114	-1	120	40*	0	0
CCOc1ccc(NC(=O)c2cn(-c3ccc(OCC)cc3)c(=O)c3cc(OC)c(OC)cc23)cc1	107	-7	110	20*	0	1
N#Cc1ccccc1/C=N/Nc1nc(-c2ccccc2)c2cc(Cl)ccc2n1	107	-8	103	19*	5	1
O=C1CC(C(=O)Nc2ccc(F)cc2)S/C(=N\N=C\c2ccco2)N1 (configuration not stated)	105	-2	121	33*	-1	3
Cc1ccc(C2=NOC3(CC(=O)N(c4ccc(C)cc4)C3=O)C2)cc1 (configuration not stated)	90	-21	89	29*	-14	5
O=C1N[C@@H](Cc2cn(S(=O)(=O)c3ccc(F)cc3)c3ccccc23)C(=O)N[C@H]1Cc1ccccc1	100	x	100	x	5	x
O=C(Cn1nnc(-c2ccccc2F)n1)Nc1ccc(S(=O)(=O)NC2CCCC2)cc1	107	2	107	5	7	x
COc1ccccc1NC(=O)Nc1nc(CC(=O)Nc2ccc(F)cc2)cs1	x	x	x	27*	x	5
O=C(Nc1ccccc1N1CCCC1)c1ccc(Br)o1	112	-10	109	3	6	x
Cc1cc(C)n(CC(O)Cn2c3ccc(Cl)cc3c3cc(Cl)ccc32)c(=O)n1 (configuration not stated)	100	-17	107	25*	0	1

Bioassay records (PubChem BioAssay)
